Publication PMC5540273 (PLoS ONE, 2017)

system: T1, DLK; settings: concentration: 1 μM,replicates: in singlicate; n = 1
T1 construct: gene MAP3K12
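Also: KINOMEscan kinase panel screen.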

Row | SMILES | %Inh
1 | CCn1c(-c2nonc2N)nc2cncc(Br)c21 [SB-738004] | 43%
2 | O=C1NCCc2[nH]c(-c3ccncc3)cc21 | 8%
3 | FC(F)(F)c1cc(Br)cc(Nc2nccc(-c3cnn4ncccc34)n2)c1 [GW810578] | 0%
4 | COc1cccc(OC)c1C(=O)Nc1cccc(-c2nn3ccccc3c2-c2ccnc(Nc3cccc(F)c3)n2)c1 [GSK361065] | 0%
5 | C[C@@H](Oc1cc(-n2cnc3cc(-c4ccncc4)ccc32)sc1C(N)=O)c1ccccc1Cl [GSK479719] | 0%
6 | NC(=O)c1ccc(-c2cc3ncnc(SCC(=O)O)c3s2)cc1 | 0%
7 | CC(C)S(=O)(=O)N1CCN(Cc2ccc3c(c2)nc(NC(=O)c2ccsc2)n3C[C@H](O)c2ccccc2)CC1 [GW635815] | 69%
8 | COc1cc2nccc(Nc3ccc(Oc4ccccc4)cc3)c2cc1OC.Cl [GI261656] | 34%
9 | CS(=O)c1ccc(-c2coc3ccc(-c4n[nH]c(=O)o4)cc23)cc1 (centres unmarked) | 0%
10 | OCCn1cc(-c2cnc3nnn(Cc4ccc5ncccc5c4)c3n2)cn1 | 0%
11 | COC(=O)c1cccc(NC(=O)NC2CCN(c3ccnc(Nc4cc(OC)c(OC)c(OC)c4)n3)C2)c1 (centres unmarked) [GSK1379767] | 61%
12 | O=c1[nH]cc(-c2ccc(O)cc2)c2sc(-c3ccncc3)cc12 [GSK1033723] | 12%
13 | COc1cc2ncn(-c3cc(OCC4CCCCC4)c(C(N)=O)s3)c2cc1OC [GSK204559] | 31%
14 | Cc1cccc(-c2nc(Nc3ccncc3)c3sccc3n2)n1 [GW869641] | 0%
15 | O=C(Nc1ccc(Oc2ccc3nc(NC(=O)C4CC4)cn3n2)c(F)c1)c1cccn(-c2ccccc2)c1=O | 13%
16 | COC(=O)Nc1nc2cc(Oc3ccc(NC(=O)Nc4cc(C(F)(F)F)ccc4Cl)cc3)ccc2[nH]1.Cl [GW697465] | 60%
17 | Cc1ccc(C(=O)Nc2ccc(Oc3ccc4nc(NC(=O)C5CC5)cn4c3)c(F)c2)c(=O)n1-c1ccccc1 | 35%
18 | NC(=O)Nc1sc(-c2ccc(F)cc2)cc1C(N)=O [GW789449] | 38%
19 | C[C@@H]1CNc2c(sc3ccc4nc(-c5ccncc5)ccc4c23)C(=O)N1 | 0%

Row | SMILES | %Inh
20 | CCN1CCN(CCCC(=O)Nc2n[nH]c3nc(-c4ccc(O)cc4)c(Br)cc23)CC1 [SB-731579] | 8%
21 | C[C@@H]1CNc2c(sc3ccc4nc(-c5ccc(O)cc5)ccc4c23)C(=O)N1 | 0%
22 | Nc1nccc(-c2ccc3c(N)n[nH]c3c2)n1 [GSK1034945] | 1%
23 | c1ccc(Oc2ccc(Nc3ccnc4ccc(-c5ccccn5)cc34)cc2)cc1 [GW407034] | 49%
24 | CC(C(=O)NC1CCN(c2ccnc(Nc3ccc(F)cc3)n2)C1)c1ccc(Cl)cc1 (centres unmarked) [GSK1379713] | 19%
25 | CCn1c(-c2nonc2N)nc2cncc(CNC3CCNCC3)c21.Cl [SB-747651] | 23%
26 | CN1CCN(CCCNc2nccc(-c3c(-c4ccc(F)cc4)nn4cc(C(N)=O)ccc34)n2)CC1 [GW622475] | 0%
27 | COc1cccc(CNC(=O)NC2CCN(c3ccnc(Nc4cc(OC)c(OC)c(OC)c4)n3)C2)c1 (centres unmarked) [GSK1379765] | 61%
28 | Cn1ccc2ncnc(Oc3ccc(NC(=O)Nc4cccc(C(F)(F)F)c4)c(F)c3)c21 | 0%
29 | CC(=O)c1c(-c2ccncc2)[nH]c(-c2ccncc2)c1C [GW493036] | 0%
30 | CCOC(=O)N1CCC(n2cnc(-c3ccc(F)cc3)c2-c2ccnc(N)n2)CC1 [SB-219952] | 0%
31 | C[C@@H](Oc1cc(-n2cnc3ccc(-c4ccncc4)cc32)sc1C(N)=O)c1ccccc1Cl [GSK483724] | 17%
32 | CN(c1ccc2c(c1)nc(NCc1ccc(F)cc1)n2C)c1ccnc(Nc2ccc(CS(C)(=O)=O)cc2)n1.Cl [GW813244] | 0%
33 | COc1cccc(C2=C(Nc3cccc(Cl)c3)C(=O)NC2=O)c1 [SB-341556] | 0%
34 | O=C(Nc1cccc(Oc2ccc3nccn3n2)c1)Nc1cccc(C(F)(F)F)c1 | 3%
35 | O=C(NOCC1CC1)c1cc(Br)c(F)c(F)c1Nc1ccc(I)cc1Cl | 0%
36 | CN1CCN(CCNc2nc3cc(Oc4ccc(NC(=O)Nc5cc(C(F)(F)F)ccc5F)cc4)ccc3[nH]2)CC1.Cl.Cl [GW768504] | 0%
37 | N#Cc1cccc(C(=O)NC2CCN(c3ccnc(Nc4ccc(F)cc4)n3)C2)c1 (centres unmarked) [GSK1379708] | 35%

system: T2, DMPK2; settings: concentration: 1 μM,replicates: in singlicate; n = 1
T2 construct: gene CDC42BPG

Row | SMILES | %Inh
38 | CCn1c(-c2nonc2N)nc2cncc(Br)c21 [SB-738004] | 10%
39 | O=C1NCCc2[nH]c(-c3ccncc3)cc21 | 0%
40 | FC(F)(F)c1cc(Br)cc(Nc2nccc(-c3cnn4ncccc34)n2)c1 [GW810578] | 20%
41 | COc1cccc(OC)c1C(=O)Nc1cccc(-c2nn3ccccc3c2-c2ccnc(Nc3cccc(F)c3)n2)c1 [GSK361065] | 84%
42 | C[C@@H](Oc1cc(-n2cnc3cc(-c4ccncc4)ccc32)sc1C(N)=O)c1ccccc1Cl [GSK479719] | 0%
43 | NC(=O)c1ccc(-c2cc3ncnc(SCC(=O)O)c3s2)cc1 | 24%
44 | CC(C)S(=O)(=O)N1CCN(Cc2ccc3c(c2)nc(NC(=O)c2ccsc2)n3C[C@H](O)c2ccccc2)CC1 [GW635815] | 0%
45 | COc1cc2nccc(Nc3ccc(Oc4ccccc4)cc3)c2cc1OC.Cl [GI261656] | 6%
46 | CS(=O)c1ccc(-c2coc3ccc(-c4n[nH]c(=O)o4)cc23)cc1 (centres unmarked) | 0%
47 | OCCn1cc(-c2cnc3nnn(Cc4ccc5ncccc5c4)c3n2)cn1 | 0%
48 | COC(=O)c1cccc(NC(=O)NC2CCN(c3ccnc(Nc4cc(OC)c(OC)c(OC)c4)n3)C2)c1 (centres unmarked) [GSK1379767] | 27%
49 | O=c1[nH]cc(-c2ccc(O)cc2)c2sc(-c3ccncc3)cc12 [GSK1033723] | 17%
50 | COc1cc2ncn(-c3cc(OCC4CCCCC4)c(C(N)=O)s3)c2cc1OC [GSK204559] | 7%
51 | Cc1cccc(-c2nc(Nc3ccncc3)c3sccc3n2)n1 [GW869641] | 98.5%
52 | O=C(Nc1ccc(Oc2ccc3nc(NC(=O)C4CC4)cn3n2)c(F)c1)c1cccn(-c2ccccc2)c1=O | 0%
53 | COC(=O)Nc1nc2cc(Oc3ccc(NC(=O)Nc4cc(C(F)(F)F)ccc4Cl)cc3)ccc2[nH]1.Cl [GW697465] | 0%
54 | Cc1ccc(C(=O)Nc2ccc(Oc3ccc4nc(NC(=O)C5CC5)cn4c3)c(F)c2)c(=O)n1-c1ccccc1 | 0%
55 | NC(=O)Nc1sc(-c2ccc(F)cc2)cc1C(N)=O [GW789449] | 0%
56 | C[C@@H]1CNc2c(sc3ccc4nc(-c5ccncc5)ccc4c23)C(=O)N1 | 0%

Row | SMILES | %Inh
57 | CCN1CCN(CCCC(=O)Nc2n[nH]c3nc(-c4ccc(O)cc4)c(Br)cc23)CC1 [SB-731579] | 0%
58 | C[C@@H]1CNc2c(sc3ccc4nc(-c5ccc(O)cc5)ccc4c23)C(=O)N1 | 0%
59 | Nc1nccc(-c2ccc3c(N)n[nH]c3c2)n1 [GSK1034945] | 2%
60 | c1ccc(Oc2ccc(Nc3ccnc4ccc(-c5ccccn5)cc34)cc2)cc1 [GW407034] | 15%
61 | CC(C(=O)NC1CCN(c2ccnc(Nc3ccc(F)cc3)n2)C1)c1ccc(Cl)cc1 (centres unmarked) [GSK1379713] | 0%
62 | CCn1c(-c2nonc2N)nc2cncc(CNC3CCNCC3)c21.Cl [SB-747651] | 0%
63 | CN1CCN(CCCNc2nccc(-c3c(-c4ccc(F)cc4)nn4cc(C(N)=O)ccc34)n2)CC1 [GW622475] | 44%
64 | COc1cccc(CNC(=O)NC2CCN(c3ccnc(Nc4cc(OC)c(OC)c(OC)c4)n3)C2)c1 (centres unmarked) [GSK1379765] | 69%
65 | Cn1ccc2ncnc(Oc3ccc(NC(=O)Nc4cccc(C(F)(F)F)c4)c(F)c3)c21 | 4%
66 | CC(=O)c1c(-c2ccncc2)[nH]c(-c2ccncc2)c1C [GW493036] | 0%
67 | CCOC(=O)N1CCC(n2cnc(-c3ccc(F)cc3)c2-c2ccnc(N)n2)CC1 [SB-219952] | 39%
68 | C[C@@H](Oc1cc(-n2cnc3ccc(-c4ccncc4)cc32)sc1C(N)=O)c1ccccc1Cl [GSK483724] | 2%
69 | CN(c1ccc2c(c1)nc(NCc1ccc(F)cc1)n2C)c1ccnc(Nc2ccc(CS(C)(=O)=O)cc2)n1.Cl [GW813244] | 0%
70 | COc1cccc(C2=C(Nc3cccc(Cl)c3)C(=O)NC2=O)c1 [SB-341556] | 0%
71 | O=C(Nc1cccc(Oc2ccc3nccn3n2)c1)Nc1cccc(C(F)(F)F)c1 | 15%
72 | O=C(NOCC1CC1)c1cc(Br)c(F)c(F)c1Nc1ccc(I)cc1Cl | 0%
73 | CN1CCN(CCNc2nc3cc(Oc4ccc(NC(=O)Nc5cc(C(F)(F)F)ccc5F)cc4)ccc3[nH]2)CC1.Cl.Cl [GW768504] | 10%
74 | N#Cc1cccc(C(=O)NC2CCN(c3ccnc(Nc4ccc(F)cc4)n3)C2)c1 (centres unmarked) [GSK1379708] | 0%
